The results in this text go back to PubChem BioAssay (EPA / NIEHS).

Values joined by “and” are separate entries in the source; they are usually repeats but may differ in a detail not shown here. Identical values can stand only once. Active and inactive are the calls of the source. Rule for the calls: active = hit-call score of the fitted dose curve at least 0.9, where 1 is the maximum; inactive = score below 0.9.

Read-out in experiment [1]: Interleukin-6 (IL6), IL6 (gene 3569)
As to the kind of experiment: BSK_CASM3C_IL6: BioMAP Diversity Plus: CASM3C Assay for Interleukin-6 (IL6) Biomarker Activity for (AID 2283040). The settings on record: primary human coronary artery smooth muscle cells; actives raise or lower the signal.

Read-out in experiment [2]: Tissue plasminogen activator (tPA), PLAT (gene 5327)
As to the kind of experiment: BSK_BE3C_tPA: BioMAP Diversity Plus: BE3C Assay for Tissue plasminogen activator (tPA) Biomarker Activity (AID 2283041).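 For outcome: tPA level quantified by ELISA one day after compound addition.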 The settings on record: primary human bronchial epithelial cells; actives raise or lower the signal. In a few lines: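 Using human lung primary bronchial epithelial cells, tPA was measured by ELISA 24 h after dosing; data fitted relative to DMSO.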

Read-out in experiment [3]: Interleukin-8 (IL8), CXCL8 (gene 3576)
Put plainly: BSK_CASM3C_IL8: BioMAP Diversity Plus: CASM3C Assay for Interleukin-8 (IL8) Biomarker Activity (AID 2283042).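 Note: IL-8 protein level quantified by ELISA.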 The settings on record: primary human coronary artery smooth muscle cells; actives raise or lower the signal.

Read-out in experiment [4]: Human Leukocyte Antigen - DR isotype (HLADR), HLA-DRA (gene 3122)
Put plainly: BSK_CASM3C_HLADR: BioMAP Diversity Plus: CASM3C Assay for Human Leukocyte Antigen - DR isotype (HLADR) Biomarker Activity (AID 2283043).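 Note: cell-surface HLA-DR protein level quantified by ELISA.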 Conditions: primary human coronary artery smooth muscle cells; actives raise or lower the signal.

Read-out in experiment [5]: Macrophage colony-stimulating factor (MCSF), CSF1 (gene 1435)
As to the kind of experiment: BSK_CASM3C_MCSF: BioMAP Diversity Plus: CASM3C Assay for Macrophage colony-stimulating factor (MCSF) Biomarker Activity (AID 2283044).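 Note: M-CSF protein amount quantified by ELISA after 24 h exposure.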 Conditions: primary human coronary artery smooth muscle cells; actives raise or lower the signal.

Read-out in experiment [6]: Low-density lipoprotein receptor (LDLR), LDLR (gene 3949)
As to the kind of experiment: BSK_CASM3C_LDLR: BioMAP Diversity Plus: CASM3C Assay for Low-density lipoprotein receptor (LDLR) Biomarker Activity (AID 2283045).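 Note: LDLR protein level on the cell surface quantified by ELISA.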 Conditions: primary human coronary artery smooth muscle cells; actives raise or lower the signal.

Read-out in experiment [7]: Monocyte Chemoattractant Protein-1 (MCP1), CCL2 (gene 6347)
Put plainly: BSK_CASM3C_MCP1: BioMAP Diversity Plus: CASM3C Assay for Monocyte Chemoattractant Protein-1 (MCP1) Biomarker Activity (AID 2283046).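 Note: MCP-1 level quantified by ELISA 24 h after dosing.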 The settings on record: primary human coronary artery smooth muscle cells; actives raise or lower the signal.

A short description of experiment [8]: BSK_CASM3C_Proliferation: Cell Proliferation Assessment in the BioMAP Diversity Plus: CASM3C Assay (AID 2283047).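 Note: sulforhodamine B total protein stain as relative cell number at 560 nm; sub-confluent cells exposed 48 h before staining; fitted both ways against DMSO so gain or loss of cell number.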 The settings on record: primary human coronary artery smooth muscle cells.
Read-out in experiment [9]: Monokine induced gamma interferon (MIG), CXCL9 (gene 4283)
Put plainly: BSK_CASM3C_MIG: BioMAP Diversity Plus: CASM3C Assay for Monokine induced gamma interferon (MIG) Biomarker Activity (AID 2283048).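 Note: MIG protein level measured by ELISA.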 Conditions: primary human coronary artery smooth muscle cells; actives raise or lower the signal.

Read-out in experiment [10]: serum amyloid A (SAA), SAA1 (gene 6288)
Put plainly: BSK_CASM3C_SAA: BioMAP Diversity Plus: CASM3C Assay for serum amyloid A (SAA) Biomarker Activity (AID 2283049).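 Note: SAA protein level quantified by ELISA.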 Conditions: primary human coronary artery smooth muscle cells; actives raise or lower the signal.

Experiment [11] is described as follows: BSK_CASM3C_SRB: Viability Assessment in the BioMAP Diversity Plus: CASM3C Assay (AID 2283050).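 Note: total protein by SRB staining as cytotoxicity measure in parallel cultures; cells exposed to compound for 24 h.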 The settings on record: primary human coronary artery smooth muscle cells.
Read-out in experiment [12]: Thrombomodulin, THBD (gene 7056)
Put plainly: BSK_CASM3C_Thrombomodulin: BioMAP Diversity Plus: CASM3C Assay for Thrombomodulin Biomarker Activity (AID 2283051).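 Note: thrombomodulin protein level measured by ELISA 24 h after dosing.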 The settings on record: primary human coronary artery smooth muscle cells; actives raise or lower the signal.

Read-out in experiment [13]: Tissue Factor, F3 (gene 2152)
Put plainly: BSK_CASM3C_TissueFactor: BioMAP Diversity Plus: CASM3C Assay for Tissue Factor Biomarker Activity (AID 2283052).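 Note: cell surface tissue factor protein level read by ELISA.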 Conditions: primary human coronary artery smooth muscle cells; actives raise or lower the signal.

Read-out in experiment [14]: Interferon-gamma inducible Protein 10 (IP10), CXCL10 (gene 3627)
Put plainly: BSK_hDFCGF_IP10: BioMAP Diversity Plus: hDFCGF Assay for Interferon-gamma inducible Protein 10 (IP10) Biomarker Activity (AID 2283053). Conditions: primary human foreskin fibroblasts; actives raise or lower the signal. In outline: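 Chemical-treated human skin fibroblasts (primary) were sampled at 24 h for IP-10 by ELISA. Both increases and decreases relative to DMSO were scored.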

Read-out in experiment [15]: Urokinase-type plasminogen activator receptor (uPAR), PLAUR (gene 5329)
Put plainly: BSK_CASM3C_uPAR: BioMAP Diversity Plus: CASM3C Assay for Urokinase-type plasminogen activator receptor (uPAR) Biomarker Activity (AID 2283054).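 Note: cell-surface uPAR protein level quantified by ELISA.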 Conditions: primary human coronary artery smooth muscle cells; actives raise or lower the signal.

Read-out in experiment [16]: Vascular cell adhesion molecule 1 (VCAM1), VCAM1 (gene 7412)
Put plainly: BSK_CASM3C_VCAM1: BioMAP Diversity Plus: CASM3C Assay for Vascular cell adhesion molecule 1 (VCAM1) Biomarker Activity (AID 2283055).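 Note: VCAM-1 protein level quantified by ELISA on the cells.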 The settings on record: primary human coronary artery smooth muscle cells; actives raise or lower the signal.

Read-out in experiment [17]: Collagen III, COL3A1 (gene 1281)
As to the kind of experiment: BSK_hDFCGF_CollagenIII: BioMAP Diversity Plus: hDFCGF Assay for Collagen III Biomarker Activity (AID 2283056). The settings on record: primary human foreskin fibroblasts; actives raise or lower the signal. In a few lines:
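Cells: human foreskin fibroblasts, primary. Dosing followed by 24 h incubation, then ELISA for collagen III. Both increases and decreases scored relative to DMSO.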

Read-out in experiment [18]: Epidermal growth factor receptor (EGFR), EGFR (gene 1956)
Put plainly: BSK_hDFCGF_EGFR: BioMAP Diversity Plus: hDFCGF Assay for Epidermal growth factor receptor (EGFR) Biomarker Activity (AID 2283057). Conditions: primary human foreskin fibroblasts; actives raise or lower the signal. In a few lines: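 Cell-based multiplexed assay in primary human foreskin fibroblasts. EGFR is read by ELISA 24 h after treatment and compared with DMSO controls.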

Read-out in experiment [19]: Interleukin-8 (IL8), CXCL8 (gene 3576)
Put plainly: BSK_hDFCGF_IL8: BioMAP Diversity Plus: hDFCGF Assay for Interleukin-8 (IL8) Biomarker Activity (AID 2283058). Conditions: primary human foreskin fibroblasts; actives raise or lower the signal. In a few lines: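 IL-8 levels from compound-treated primary human fibroblasts were read by ELISA at 24 h, with DMSO serving as baseline for bidirectional fitting.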

Experiment [20] can be described thus: BSK_hDFCGF_Proliferation: Cell Proliferation Assessment in the BioMAP Diversity Plus: hDFCGF Assay (AID 2283059).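 Note: curves fitted for both rise and fall of signal versus DMSO baseline.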 Conditions: primary human foreskin fibroblasts. In a few lines:
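Total protein read at 560 nm after 0.1% SRB staining of TCA-fixed human skin fibroblasts, […]. Activity is fitted in both directions relative to DMSO as baseline.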

In the case of `O=C(O)C(F)(F)C(F)(F)OC(F)(F)F`, the outcome in [1], in experiment [2], in [3], in [4], in experiment [5] and in experiment [6] was inactive. In addition, the outcome in experiment [7], in experiment [8], in experiment [9], in experiment [10], in experiment [11] and in experiment [12] was inactive. Further, the result in [13], in [14], in experiment [15], in [16], in [17] and in experiment [18] was inactive. In addition, the outcome in experiment [19] and in experiment [20] was inactive.

Consider `O=C(O)C(F)(OC(F)(F)C(F)(OC(F)(F)C(F)(F)C(F)(F)F)C(F)(F)F)C(F)(F)F` (stereo not given), for which the outcome in experiment [1], in experiment [2], in [3], in [4], in experiment [5] and in [6] was inactive. Further, the outcome in [7], in experiment [8], in experiment [9], in experiment [10], in experiment [11] and in [12] was inactive. The outcome in experiment [13], in experiment [14], in experiment [15], in experiment [16], in experiment [17] and in [18] was inactive. The result in [19] and in experiment [20] was inactive.

One may read the AC50 as the concentration at which the activity in the assay is half-maximal. As to `CCCCCCCCCCCCCCCC[N+](C)(C)Cc1ccccc1`, the AC50 in experiment [1] is 3.74 µM (active); in experiment [2], 7.03 µM (active); in experiment [3], 4.79 µM (active); in experiment [4], 2.56 µM (active); in experiment [5] it was 1.89 µM (active); in experiment [6] it was 9.64 µM (active). The AC50 was 3.5 µM (active) in experiment [7]; 1.29 µM (active) in experiment [8]; 5.11 µM (active) in experiment [9]; 2.59 µM (active) in experiment [10]; 5.23 µM (active) in experiment [11]; 7.36 µM (active) in [13]. Also, the AC50 in experiment [14] is 2.56 µM (active); in [15], 7.8 µM (active); in experiment [16], 4.2 µM (active); in experiment [17], 666 nM (active); in experiment [19], 3.86 µM (active); in [20], 590 nM (active). Further, the result in experiment [12] and in [18] was inactive.

On to `CCCCOCCOCCOC(=O)CCCCC(=O)OCCOCCOCCCC`, for which the result in experiment [1], in experiment [2], in experiment [3], in [4], in [5] and in [6] was inactive. The outcome in experiment [7], in experiment [8], in experiment [9], in [10], in experiment [11] and in experiment [12] was inactive. The outcome in experiment [13], in experiment [14], in [15], in experiment [16], in experiment [17] and in [18] was inactive. For the same compound, the result in [19] and in [20] was inactive.

As to `CCCCCCCOC(=O)c1ccccc1C(=O)OCCCCCCC`, the result in experiment [1], in experiment [2], in experiment [3], in experiment [4], in [5] and in [6] was inactive. The outcome in [7], in experiment [8], in experiment [9], in [10], in experiment [11] and in [12] was inactive. Moreover, the result in [13], in [14], in [15], in [16], in experiment [17] and in [18] was inactive. The result in experiment [19] and in [20] was inactive.

As for `CCCCCCOC(=O)c1ccccc1O`, the outcome in experiment [1], in experiment [2], in [3], in experiment [4], in [5] and in experiment [6] was inactive. The outcome in experiment [7], in experiment [9], in [10], in experiment [11], in [12] and in experiment [13] was inactive. In addition, the result in experiment [15], in experiment [16] and in experiment [18] was inactive. Besides, the AC50 is 33.5 µM (active) and 24.5 µM (active) in experiment [8]; 38.1 µM (active) and 40.6 µM (active) in experiment [14]; 24.5 µM (active) and 16.9 µM (active) in experiment [17]; 36.9 µM (active) and 42.9 µM (active) in experiment [19]; 15.1 µM (active) and 14.2 µM (active) in experiment [20].
